Source: PubChem BioAssay AID2685 (National Center for Advancing Translational Sciences (NCATS), 2010)
In all, about 320,000 compounds went through this assay and about 2,100 (0.66%) were called active. Another 53% or so got no clear call; they are omitted. The call rests on the fitted dose curve; in most records, active means well fitted inhibition curve with a large enough effect in the signal ratio, with a control signal flat (not every such curve was filed as active); inconclusive means small, poorly fitted or top-dose-only effect, or effect the other way, or a change in a side signal; inactive means flat fitted curve, though single readings scatter; the % refers to the signal ratio. Shown is part of a subset that was picked to be rich in actives.

Assay: qHTS Assay for Lipid Storage Modulators in Drosophila S3 Cells;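 on cell number change: cells counted by Cell Tracker Red CMTPX staining in the red channel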; on lipid storage change, negative = inhibition: on the % scale 0 is the no-effect control and ±100 the full control effect
Conditions: BODIPY lipid droplet fluorescence, 18-24 h, cells fed with added oleic acid; cell number change: measured here: cell count max response; series mostly up to 46.1 µM; lipid storage change, negative = inhibition: at the top concentration
In short: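 Drosophila S3 cells got compounds at several concentrations plus oleic acid (400 uM solution). Laser-scanning cytometry with 488 nm excitation read lipid droplets at 500-530 nm and cells at 575-640 nm. Percent activity was relative to 20 uM Triacsin C.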
Potency means the concentration at half of the fitted maximal effect.

| Compound | lipid storage change, negative = inhibition | cell number change | outcome | Potency |
| --- | --- | --- | --- | --- |
| COC(=O)c1ccc2nc(NC(=O)C(C)(C)C)sc2c1 | -12.8% (inactive) | -18.4% |  |  |
| O=S(=O)(N/N=C/c1cn(Cc2ccccc2)c2ccccc12)c1ccccc1 | -12% (inactive) | -19.2% |  |  |
| O=C(CN1CCN(S(=O)(=O)c2ccccc2)CC1)NCCc1ccccc1 | 0.573% (inactive) | 12.2% |  |  |
| CCO[C@H]1OC(C(=O)NCc2nc3ccccc3[nH]2)=C[C@@H](C2CCCCC2)[C@@H]1CCCO | -4.55% (inactive) | -1.73% |  |  |
| O=C(O)CCC(=O)Nc1ccc(N=Nc2ccccc2)cc1 |  | -12.6% | inactive |  |
| COC(=O)CSc1n[nH]c(=S)s1 | -3.44% (inactive) | -9.98% |  |  |
| Cc1[nH]nc(SCC(=O)N2CCCC2)c1[N+](=O)[O-] | -2.11% (inactive) | -4.82% |  |  |
| CC(=O)Nc1ccc(S(=O)(=O)Nc2nc3ccccc3s2)cc1 |  | -10.9% |  | 23.1 µM (active) |
| Cn1c(=O)c2c(nc(CN3CCN(C(=O)c4ccco4)CC3)n2Cc2ccccc2)n(C)c1=O |  |  | inactive |  |
| C[C@H]1CN=C2N(CCNC(=O)CCC3CCCCC3)[C@H](Cc3ccc(O)cc3)CN21 | -12.4% (inactive) | -4.68% |  |  |
| COc1ccc(C(=O)N2CCC(=O)N(C(CO)Cc3ccccc3)CC2)cc1 (configuration not stated) | 1.55% (inactive) | -2.26% |  |  |
| Cc1c(C(=O)NCc2cccnc2)sc2nc(-c3ccccc3)cn12 | -2.55% (inactive) | -2.88% |  |  |
| CC(C)(C)c1ccc(C(=O)NC(=S)N2CCOCC2)cc1 |  | 8.33% | inactive [at 0.369 µM] |  |
| Cc1n[nH]c(C)c1C(=O)CC1(O)C(=O)N(CCc2ccccc2)c2ccc(Br)cc21 (configuration not stated) | 10.4% (inactive) | 12.8% |  |  |
| COc1cccc(NS(=O)(=O)c2ccc3c(c2)N(C(C)=O)CCS3)c1 | -12.1% (inactive) |  |  |  |
| C[C@H](NC(=O)c1nc[nH]c1C(=O)N[C@@H](C)C(=O)OC(C)(C)C)C(=O)OCc1ccccc1 | -8.74% (inactive) | 0.898% |  |  |
| COc1ccc(NC(=O)Cc2ccc(C)c(C)c2)cc1Cl | -18.4% (inactive) | -32.8% |  |  |
| COc1ccc(COC(=O)C2CC(=O)N(Cc3ccc(C)cc3)C2)cc1 (configuration not stated) |  | -16.1% | inactive [at 0.369 µM] |  |
| CC1CCCC(C)N1C(=O)Cn1cc(/C=C2/C(=O)Nc3ccccc32)c2ccccc21 (configuration not stated) |  | -83.5% |  | 23.1 µM (active) |
| Cc1nc2n(n1)C(c1ccccc1)C1=C(CC(c3ccco3)CC1=O)N2 (configuration not stated) |  |  | inactive |  |
| O=S(=O)(Nc1ccc(OC(F)F)cc1)c1ccc(-c2ccon2)s1 | 11.5% (inactive) | -0.692% |  |  |
| Cc1nnc(NC(=O)CSc2nc3ccccc3o2)s1 | -5.01% (inactive) | -14% |  |  |
| CCOC(=O)CSc1[nH]c(=O)cc(C)c1C#N |  | 23.9% | inactive |  |

| Compound | lipid storage change, negative = inhibition | cell number change | outcome | Potency |
| --- | --- | --- | --- | --- |
| CCc1ccc(CNC(=O)C2Cc3cc(S(=O)(=O)N4CCCC4)ccc3N2C(C)=O)cc1 (configuration not stated) |  | -14.2% |  | 11.6 µM (active) |
| COC(=O)C(C)n1nc(C)n(-c2ccc(C)cc2)c1=O (configuration not stated) | -18.3% (inactive) | -11.2% |  |  |
| COc1cccc2cc(C(=O)NCc3ccccc3Br)c(=O)oc12 | 9.42% (inactive) | 1.66% |  |  |
| NS(=O)(=O)c1cc2c(cc1Cl)NC(c1ccccc1OCC(=O)O)NS2(=O)=O (configuration not stated) |  | -10.4% | inactive |  |
| CCOC(=O)C1CCCCN1Cc1ccc(F)c(Br)c1 (configuration not stated) |  | -23.6% | inactive |  |
| O=C1NC2(Nc3ccccc31)C(=O)Nc1ccc(Br)cc12 (configuration not stated) | -0.023% (inactive) | -0.207% |  |  |
| COc1ccc(-n2ncc3c2CC(C)(C)CC3NC(=O)c2ccnn2C)cc1 (configuration not stated) |  | -19.1% |  | 14.6 µM (active) |
| COCCCNC(=S)N(Cc1ccccc1)Cc1ccccc1 | -3.1% (inactive) | -0.836% |  |  |
| O=S(=O)(c1ccc(Oc2ccc(Br)cc2)cc1)N1CCOCC1 |  | -10% |  | 13 µM (active) |
| COc1ccccc1C(=O)NCCC(=O)NCC1COc2ccccc2O1 (configuration not stated) |  | -11.7% |  | 20.6 µM (active) |
| CCC(C)(C)NC(=O)C1CC(=O)N(CCc2ccc(F)cc2)C1 (configuration not stated) |  | -4.05% |  | 23.1 µM (active) |
| CCOc1ccccc1C(=O)NN1C(=O)C2CCCCC2C1=O (configuration not stated) | -3.41% (inactive) | 2.53% |  |  |
| CC(C)=C1SC(N2CCN(c3cccc(Cl)c3)CC2)=NC1=O | -7.9% (inactive) | 5.96% |  |  |
| CC1CN(C(=O)CCN2C(=O)c3ccccc3C2=O)CC(C)O1 (configuration not stated) | 3.2% (inactive) | 7.71% |  |  |
| COc1ccccc1C1(CC(=O)Nc2nccs2)CCOC(C(C)C)C1 (configuration not stated) | -11.8% (inactive) |  |  |  |
| COc1ccc(N(CC(=O)NCc2ccccc2OC)S(=O)(=O)c2c(C)nn(C)c2C)cc1 | 22.2% [at 9.22 µM] (inactive) |  |  |  |
| CCC(C)c1ccccc1NC(=O)c1[nH]c(C)c(C(C)=O)c1C (configuration not stated) | -24.3% (inactive) | -4.58% |  |  |
| S=c1[nH]nc(CNc2cccc(Cl)c2)o1 | 3.6% (inactive) | 5.85% |  |  |
| COc1ccccc1/C=C/C(=O)c1ccc(Cl)cc1 |  | 1.97% |  | 4.61 µM (active) |
| CCOC(=O)C(NC(=O)Nc1ccc(O)cc1)(c1ccccc1)C(F)(F)F (configuration not stated) | 2.59% (inactive) | 14.8% |  |  |
| OC(COc1c(F)cc(Br)cc1F)CN1CCc2ccccc2C1 (configuration not stated) | 12.2% (inactive) | -1.04% |  |  |
| CCN(CC)C(=O)Cn1cc(S(=O)(=O)Cc2cccc([N+](=O)[O-])c2)c2ccccc21 | 1.45% (inactive) | 0.298% |  |  |
| CCOC(=O)C(N)CSC1CC(=O)N(c2ccc(OC)cc2)C1=O (configuration not stated) |  | -13.3% |  | 3.26 µM (active) |

| Compound | lipid storage change, negative = inhibition | cell number change | outcome | Potency |
| --- | --- | --- | --- | --- |
| C[C@H](NC(=O)CCCOc1ccc(Cl)cc1Cl)c1nnc2ccccn12 |  | 5.34% |  | 18.4 µM (active) |
| O=C(O)c1ccccc1N/N=C/C1=C(N2CCOCC2)C(=C\c2ccccc2)/CC1 |  |  | inactive |  |
| CC(OC(=O)Cc1n[nH]c(=O)c2ccccc12)C(=O)Nc1ccc(F)cc1 (configuration not stated) |  | -13.8% | inactive [at 0.0737 µM] |  |
| CCOC(=O)c1ccc(NC(=O)Cn2c(=O)oc3ccccc32)cc1 | -11.9% (inactive) | 2.64% |  |  |
| Nc1ccc2c(c1)C/C(=C/c1ccco1)C2=O | 27.6% (inactive) |  |  |  |
| Cc1cc(C)c(Nc2ncnc(N)n2)c(C)c1 | 6.89% (inactive) | -1.29% |  |  |
| O=C1CN(CC(=O)N2CCOCC2)c2ccccc2O1 |  |  | inactive |  |
| Cc1cc(C)c2nc(NC(=O)c3ccc([N+](=O)[O-])o3)sc2c1 | -12.7% (inactive) | 8.03% |  |  |
| CC12CN3CC(C)(CN(C1)C3c1ccccc1F)C2 (configuration not stated) |  |  | inactive |  |
| N#C/C(=C\c1c(N2CCCCCC2)nc2ccccn2c1=O)C(N)=O | 10.3% (inactive) | 22.6% |  |  |
| CCn1cc([N+](=O)[O-])c(C(=O)Nc2nc(-c3ccc(C)cc3)c(C)s2)n1 |  | 18.4% |  | 4.61 µM (active) |
| CCOC(=O)c1[nH]c(C)c(C(=O)NC2CCCCCC2)c1C |  | -7.97% | inactive |  |
| CCOc1ccc(CCNC(=O)c2ccccc2OCc2c(C)noc2C)cc1OCC | 5.43% (inactive) | 4.08% |  |  |
| O=C(Nc1c(Cl)ccc2nsnc12)c1ccc([N+](=O)[O-])o1 |  | 11.1% | inactive |  |
| O=C(CCN1CCCCC1)Nc1ccccc1 |  | -23.3% | inactive |  |
| Cc1ccc(C)c(SCC(=O)NCc2ccco2)c1 |  | -4.84% | inactive |  |
| O=C(CSC1=NCCS1)N1CCN(c2ccccc2)CC1 | -9.79% (inactive) | -11.5% |  |  |
| CCC(C)(C)NC(=O)CN(C(=O)C(=O)Nc1ccc2c(c1)OCCO2)C1CC1 |  | -1.67% |  | 1.16 µM (active) |
| O=C1CCCC(O)=C1N=Nc1c(Cl)cc(Cl)cc1Cl | 17.9% (inactive) | 2.67% |  |  |
| CCOc1ccc(OCc2ccc(C(=O)Nc3ccc(Cl)cn3)o2)cc1 | 12.2% (inactive) | 16.1% |  |  |
| OC1(c2ccccc2F)CCN(Cc2nnc(-c3ccccc3)o2)CC1 | 29.2% (inactive) | -15% |  |  |
| COc1ccc(NC(=O)N2Cc3ccccc3CC2C(=O)NC(C)(C)C)cc1 (configuration not stated) | -2.72% (inactive) | -0.759% |  |  |
| O=c1oc(-c2cccc([N+](=O)[O-])c2)nc2ccccc12 | 12% (inactive) | 0.88% |  |  |

| Compound | lipid storage change, negative = inhibition | cell number change | outcome | Potency |
| --- | --- | --- | --- | --- |
| Cc1nn(Cc2ccc(Cl)cc2)c(C)c1NC(=O)C1CC=CCC1C(=O)O (configuration not stated) | -8.85% (inactive) | 2.56% |  |  |
| COc1ccc(CCNc2nc(-c3cccnc3)nc3ccccc23)cc1OC |  | 0.794% |  | 9.2 µM (active) |
| Cc1ccc(S(=O)(=O)N(C)c2nc3ccccc3[nH]c2=S)cc1 | -4.12% (inactive) | 4.96% |  |  |
| O=C(O)CC1S/C(=N/N=C/c2ccc(Br)cc2)N(c2ccccc2)C1=O (configuration not stated) | -1.72% (inactive) | -1.06% |  |  |
| O/N=C1\CCC\C1=C/c1ccco1 | -0.642% (inactive) | 0.139% |  |  |
| Nc1cc(C(=O)OCC(=O)N2CCCC2=O)ccc1Cl |  |  | inactive |  |
| Cn1cc([N+](=O)[O-])c(C(=O)Nc2ccc(Br)cn2)n1 | 1.79% (inactive) |  |  |  |
| C=CCN(C(=O)Cn1c(C(=O)OC)cc2oc(C)cc21)c1ccccc1 | -6.54% (inactive) | -13% |  |  |
| CCOC(=O)CNC(=O)CSc1nc(Cc2ccccc2)nc2ccccc12 |  | -15.2% |  | 7.31 µM (active) |
| CCN1C(=O)[C@@H]2C(C(=O)c3cnccn3)=NN[C@@H]2C1=O | 1.67% (inactive) | 10.4% |  |  |
| C/C=C\C=C\C(=O)Nc1cccc(C2=NOC3(C2)C[C@H](C(N)=O)N(C(=O)c2ccccc2C(=O)c2ccccc2)C3)c1 (some centres not stated) |  | 1.47% | inactive |  |
| C=CCOc1cccc(C(=O)N2CCCC(CNS(=O)(=O)c3cccs3)C2)c1 (configuration not stated) | 10.9% (inactive) | 11.7% |  |  |
| CCn1c(=O)c2cc(C(=O)NCC(OC)OC)sc2c2ccccc21 | -0.615% (inactive) | 25.4% |  |  |
| CCCN(C(=O)c1ccc([N+](=O)[O-])c(C)c1)c1c(N)n(Cc2ccccc2)c(=O)[nH]c1=O | -11% (inactive) | -21.6% |  |  |
| CSc1ccc(S(=O)(=O)N2CCC(C(=O)NCc3ccncc3)CC2)cc1 | -5.08% (inactive) | 19.2% |  |  |
| CCN(C(=O)CSc1nnc(Cc2ccccc2F)n1N)C1CCS(=O)(=O)C1 (configuration not stated) |  | -2.07% |  | 8.2 µM (active) |
| Cc1cc(C)cc(SCc2noc(C(=O)NCc3ccccc3)c2C(=O)NCc2ccccc2)c1 | 5.46% (inactive) | -2.6% |  |  |
| CC1CCN(c2ccc(NC(=O)c3ccc([N+](=O)[O-])o3)cc2)CC1 |  | 0.613% |  | 16.4 µM (active) |
| Cc1c(NC(=O)c2ccc(N(C)S(=O)(=O)c3ccccc3)cc2)c(=O)n(-c2ccccc2)n1C | 3.31% (inactive) | 0.409% |  |  |
| Cc1ccc(NC(=O)N2CCN(C(=O)c3ccco3)CC2)cc1Cl | -0.198% (inactive) | -6.19% |  |  |
